Compound activity as filed in PubChem BioAssay.
This is one part of a sample in which hits are shown more often than they occur.
HBB splice mod = alters splicing of the hemoglobin beta chain; 65,000 compounds, 0.06% hits; AID 925; HBB splicing reporter cell assay, activation; EGFP reporter with mutant IVS2-654 intron; response scale: normalised to 500 nM splice-correcting PNA; Potency, µM (highest dose often 46.1 µM), without a hit: at the highest dose activation, actives largely listed as activators; also: potency is read from the fitted curve at half-maximal effect; 0% is about no effect
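HeLa cells stably expressing EGFP interrupted by mutant beta-globin intron 2 (IVS2-654), 500/well in 2% FCS. Treated with compound for 2 days at 37C. Splicing correction scored as total well GFP intensity (488 nm excitation, 500-520 nm emission); 500 nM antisense PNA served as control.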
CRE Fsk mod = modulators of forskolin-stimulated CRE signaling in CHO cells | Potency, µM (doses to about 38.2 µM), without a hit: top-dose activity change, negative = inhibition, actives largely listed as activators | CHO CRE-bla reporter (cAMP response element driving beta-lactamase), forskolin EC10, beta-lactamase ratio | 71,000 compounds, 2.5% hits | AID 662; active = well fitted activation curve with a large enough effect in the signal ratio, with a control signal flat, not every such curve was filed as active; inconclusive = small, poorly fitted or top-dose-only effect, or effect the other way, or a change in a side signal; the % refers to the signal ratio; also: potency is read from the fitted curve at half-maximal effect; % of control where 0% means no effect
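Beta-lactamase reporter under a cAMP responsive element in CHO cells; compounds tested in titration series against EC10 NKH 477, 3 h at 37 °C. Read-out: CCF4 FRET ratio 460nm/530nm (excitation 405nm) giving %Activity, fitted to AC50.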
Epigenetic mod = epigenetic modulators derepressing GFP locus in mouse cells | 68,000 compounds, 0.09% hits | AID 597 | Potency, µM (series often up to 46.1 µM), inactives show top-dose GFP derepression (activation) | mouse C127i GFP locus derepression, cytometry, 30 h; also: % of control where 0% means no effect
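Locus derepression in mouse mammary C127i cells whose integrated CMV-GFP reporter is normally silent; GFP expression after 30 h compound treatment was quantified by counting fluorescent cells.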
Peg3 imprint = inducers of genomic imprint erasure in mouse ES cells. mouse ES Peg3-LacZ reporter, beta-gal luminescence, 40 h. Potency, µM (top dose mostly 60.7 µM), for inactives: at the top dose activity change, positive = activation, usual class: activators. 110,000 compounds, 0.02% hits. AID 1948; also: potency is read from the fitted curve at half-maximal effect
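Imprint erasure is scored as LacZ activity from the silenced maternal Peg3 allele in feeder-free female ES cells cultured 40 h with LIF. Luminescence is normalized to in-plate negative controls and fitted to the Hill equation.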
IkB sig inh = IkB pathway inhibition in ABC-DLBCL cells; ABC-DLBCL IkBa-CBG/CBR dual luciferase ratio, 4 h; response scale: scaled: untreated 0%, proteasome inhibitor 100%; Potency, µM (series often up to 57.1 µM), inactives show top-dose IkBa stabilization activation; 110,000 compounds, 0.04% hits; active = well fitted curve in the direction sought with a large enough effect in the signal ratio, not every such curve was filed as active; inconclusive = small, poorly fitted or top-dose-only effect, or a change in a side signal; the % refers to the signal ratio;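 also: potency is read from the fitted curve at half-maximal effect; the direction sought is a rising ratio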
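Curves were fitted separately to fusion (green), unfused (red) and ratio luminescence, then classed by r2, magnitude and activity. Cells: OCI-Ly3, 4 h compound plus doxycycline at 37C; 10 uM MG-132 defined full response.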
Active calls of the source: *; ? = inconclusive; . = no result shown; [ ] = another dose, or the depositor's remark. Unless noted, calls follow the shape of the dose curve; as a rule, active = well fitted curve in the direction sought with a large enough effect; inconclusive = small, poorly fitted or top-dose-only effect, or another doubt; inactive = no such curve, though single readings can be large; an effect the other way counts as inactive or inconclusive.

SMILES | HBB splice mod | CRE Fsk mod | Epigenetic mod | Peg3 imprint | IkB sig inh
COc1ccc(N2CSC3=C(C#N)C(c4cccc(OC)c4OC)CC(=O)N3C2)cc1 (centres undefined) | 0% | 4µM* | . | -17% | 4%
CCOC(=O)c1sc(NC(=O)CSc2nncs2)c(C(=O)OCC)c1C | -3% | 3.2µM* | 0% | -5% | 1%
c1ccc(-n2c(SCc3nc(-c4cccs4)no3)nnc2-c2ccco2)cc1 | 0% | 5µM* | 0% | -22% | ?
CCCN(C(=O)c1noc2c1COc1ccc(C)cc1-2)c1ccc(Cl)c(Cl)c1 | . | . | . | 18%[10.9 µM] | 0%
COC(=O)n1c(SC)nc2ccccc21 | 3%[0.369 µM] | 10µM* | 0% | -3% | -1%
CCOC(=O)c1cc2c(=O)n3ccccc3nc2n(CCCOC)c1=NC(=O)C(C)(C)C | -1% | ? | -3% | -8% | -2%
COc1ccc(CNc2ncnc3ccc(-c4ccccc4C#N)cc23)c(OC)c1 | 1% | 3.2µM* | -5%[9.22 µM] | -18% | 4%[11.4 µM]
COc1ccc(Nc2cc(C)nc(N3CCOCC3)n2)cc1 | 3%[0.369 µM] | 4µM* | 0% | 8% | 0%
Cc1nc2ccc(S(=O)(=O)N(CC(=O)Nc3cccc(Cl)c3)Cc3ccccc3)cc2s1 | . | . | . | -4%[10.9 µM] | ?
Cc1ccc(NC(=O)c2cnc(SCC(=O)N3CCOCC3)n(C)c2=O)cc1C | . | . | . | -31%[10.9 µM] | ?
O=C(CSc1nc2c([nH]c3ccccc32)c(=O)n1-c1ccccc1F)Nc1cccc(Cl)c1 | . | . | . | 11%[10.9 µM] | ?
CCc1ccc(S(=O)(=O)NCc2nc3cccnc3n2Cc2ccccc2Cl)cc1 | . | . | . | -7%[10.9 µM] | 3%
COC(=O)c1sccc1NC(=O)c1ccc(Br)o1 | 1%[0.0738 µM] | 4µM* | -2% | -8% | 1%
COc1cccc(CNC(=O)CCc2c(C)nc3c4c(C)cc(C)nc4nn3c2C)c1 | . | . | . | 2%[10.9 µM] | 2%
COc1cc(NC(=O)c2ccco2)c(OC)cc1NC(=O)c1cc(OC)c(OC)c(OC)c1 | . | 4µM* | 1% | . | ?
CCOc1ccc(C2=Nn3c(nnc3-c3cccnc3)SC2)cc1 | . | . | 6%[20.6 µM] | . | .
CCNc1cc2n(c(=O)n1)CCc1cc(OC)c(OC)cc1-2 | 1%[57.5 µM] | 10µM* | 4% | -13% | 3%
COCCn1c(=O)c(-c2cccs2)nc2cnc(N3CCOCC3)nc21 | 0% | 2µM* | 0%[9.22 µM] | ? | 2%[11.4 µM]
Cn1c(=O)c(-c2cc(F)cc(F)c2)nc2cnc(Oc3cccc(Cl)c3)nc21 | -1% | 10µM* | 5%[9.22 µM] | . | 0%[11.4 µM]
Cc1nc2oc3c(NCC4CCCO4)ncnc3c2c2c1COC(C)(C)C2 (centres undefined) | 1%[57.5 µM] | ? | -2% | -7% | -3%
CCOC(=O)C1=C(C)NC(C)=C(C(=O)OC)[C@H]1c1cccc(Cl)c1Cl | -1% | ? | 1% | . | 11%
Cc1noc(C)c1CSc1nc2[nH]ncc2c(=O)n1-c1ccccc1 | -2% | 10µM* | 4% | -20% | 4%
CN(C)c1ncc2nc(-c3ccc(F)cc3)c(=O)n(C3CC3)c2n1 | -2% | 2µM* | 17%[9.22 µM] | . | -4%[11.4 µM]
CCOC(=O)c1cccc(NC(=O)CN2C(=O)CC(C)(C)Sc3ccccc32)c1 | . | . | . | -13%[10.9 µM] | ?
Cc1nn(-c2ccccc2)c2sc(C(=O)n3cccn3)cc12 | 0% | ? | -4% | -10% | -3%
SMILES | HBB splice mod | CRE Fsk mod | Epigenetic mod | Peg3 imprint | IkB sig inh
COc1ccc(C2Nc3ccccc3-c3cc(C)nn32)c(OC)c1 (centres undefined) | . | . | . | -14%[10.9 µM] | ?
CN(C)c1nc2sc3c(c2c(=O)n1C)CC(C)(C)OC3 | . | . | 0%[20.6 µM] | . | .
CC(C)(C)c1cc(C(C)(C)C)c2oc(=O)c(-c3nc4ccccc4[nH]3)cc2c1 | . | . | . | -15%[10.9 µM] | ?
COc1ccc(OC)c(NC(=O)c2csnn2)c1 | . | . | . | 25%[10.9 µM] | -1%
Cc1nc(Nc2ccccc2)c2nc(-c3ccccc3)n(CCN3CCOCC3)c2n1 | 0% | 7.9µM* | . | -9% | .
CN1CCN(S(=O)(=O)c2cccc(C(=O)Nc3sc4c(c3C(N)=O)CCCC4)c2)CC1 | -1% | 0.79µM* | 0% | -9% | -1%
CCN(CC)c1ccc2cc(-c3nc4ccccc4[nH]3)c(=O)oc2c1 | 0.79µM* | ? | 0.16µM* | -59% | 0%
Cc1cc2ccccc2n1CCNC(=O)C1CC1 | -1% | 13µM* | . | -18% | 1%
CN(C)c1ncc2nc(-c3ccc(Cl)cc3)c(=O)n(C[C@H]3CCCO3)c2n1 | 1% | 4µM* | 0%[9.22 µM] | -7% | 2%[11.4 µM]
COc1ccccc1-c1nc(S(=O)(=O)c2ccc(Cl)cc2)c(N(C)C)o1 | -1% | 6% | 0% | -4% | 1%
COc1cc2c(C(=O)NCc3ccccn3)cn(C)c(=O)c2cc1OC | -1% | 5µM* | 1% | -5% | -1%
CCOc1ccccc1NC(=O)c1nc(SC(C)C)ncc1Cl | . | . | . | -7%[10.9 µM] | ?
Cc1ccc(-c2nnc(SCC(=O)N3CCCc4ccccc43)o2)cc1 | . | . | . | -3%[10.9 µM] | ?
CSc1ccccc1NC(=O)c1onc(C)c1Cl | -1% | 5% | -3% | -15% | 5%
CNC(=O)c1cc2c(=O)n3cccc(C)c3nc2n(C(C)C)c1=N | 0% | 10µM* | 0% | -4% | 1%
COc1ccccc1-c1nnc2sc(-c3cc4ccccc4o3)nn12 | 3% | 4µM* | 3% | -26% | -4%
CCCCN1C(=O)/C(=C2\SC(N3CCCCC3)=NC2=O)c2ccccc21 | -3% | 10µM* | 12% | -28% | ?
COc1cc2c(cc1OC)-c1cc(NC3CCCCC3)nc(=O)n1CC2 | 0% | 2µM* | -3% | -14% | 0%
COc1cccc(-c2cc(NCc3cccc(C)c3)ncn2)c1 | -1% | 5µM* | -4%[9.22 µM] | -13% | 1%[11.4 µM]
Cc1ccc2nc(NCc3ccco3)c(C=NCc3ccco3)c(=O)n2c1 | 1% | 10µM* | -2% | -16% | -2%
COc1ccc(C(c2nnnn2C2CCCCC2)N2CCN(c3ccc(OC)cc3)CC2)cc1 (centres undefined) | 0% | 7.9µM* | 1% | -7% | 1%
COc1ccc(Cl)cc1NC(=O)CCCn1c(C)c2cnn(-c3ccccc3)c(=O)c2c1C | . | . | . | -8%[10.9 µM] | ?
COc1cccc(Nc2ncc3nc(C)c(=O)n(CCc4ccccc4)c3n2)c1 | 1% | 5µM* | 2%[9.22 µM] | -3% | -8%[11.4 µM]
Cc1cc(NC(=O)CSc2nc(C(C)C)nc3c2c(=O)n(C)c(=O)n3C)no1 | 1% | 10µM* | . | -26% | 2%
COc1ccc(-c2cc(C(=O)N3CCCc4ccccc43)no2)cc1 | 1% | ? | -2% | -18% | ?
OCCNc1nc(-c2cccnc2)nc2ccccc12 | 0%[9.22 µM] | 4µM* | 2% | -1% | -1%
COc1ccc(NC(=O)Nc2ccccc2OCc2cc(=O)n3ccccc3n2)c(OC)c1 | . | . | . | 7%[10.9 µM] | -2%
